High-throughput results from PubChem BioAssay.
Compounds with a hit are over-represented: about 4% of the library has one in this group of screens.
GRP78 ERSR act: inducers of ER stress response in human glioma cells; U87-MG GRP78 promoter luciferase reporter, 16 h; Potency, µM, for inactives: at the top dose activation, hits mostly activators; 420,000 tested, 0.02% active; active means well fitted activation curve with a large enough effect; inconclusive means small, poorly fitted or top-dose-only effect; inactive means no such curve, though single readings can be large or run the other way; further: potency means the concentration at half of the fitted maximal effect; series mostly up to about 76 µM; % of control where 0% means no effect; nearly all actives have a fitted effect of over 35% in size
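Stably transfected U87-MG glioma cells carrying a GRP78-based luciferase sensor; 16 h compound incubation. Luminescence end-point read 10 min after Bright-Glo addition at room temperature.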
TRHR PAM: allosterically enhances the human TRH receptor | enhancement, % at 2 µM | TRHR cells, fluo-8 calcium fluorescence, EC20 TRH enhancement | 360,000 tested, 0.66% active | P34981; in the data active means enhancement above about 30%; further: 0% is about no effect
Target sequence (P34981 whole entry, looked up): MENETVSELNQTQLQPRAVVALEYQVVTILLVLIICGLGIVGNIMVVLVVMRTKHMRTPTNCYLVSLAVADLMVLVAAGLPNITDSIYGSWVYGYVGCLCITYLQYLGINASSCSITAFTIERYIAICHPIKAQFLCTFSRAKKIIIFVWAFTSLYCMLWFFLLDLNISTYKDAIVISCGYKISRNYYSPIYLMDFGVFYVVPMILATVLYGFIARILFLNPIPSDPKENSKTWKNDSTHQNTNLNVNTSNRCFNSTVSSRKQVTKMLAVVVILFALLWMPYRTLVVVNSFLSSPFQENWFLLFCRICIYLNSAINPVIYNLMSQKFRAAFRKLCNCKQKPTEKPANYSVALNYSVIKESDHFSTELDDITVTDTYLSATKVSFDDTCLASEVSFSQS
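Enhancer read-out: after compound pinning and an initial kinetic agonist-mode read, an EC20 of TRH (10 nM final) was injected and fluo-8 calcium signal (Ex 480/Em 530) followed at 1 s/cycle for 100 cycles in TRHR-expressing cells.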
TRHR ag: activates the human TRH receptor; AID 493084; P34981; TRHR cells, calcium flux fluo-8, FDSS agonist mode; activation, % at 2 µM; 360,000 tested, 0.18% active; further: 0% is about no effect
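In this calcium-flux screen, cells bearing human TRHR are dye-loaded with fluo-8, baselined for 10 cycles, then exposed to library compounds; positive kinetic calcium responses during the agonist phase mark hits, with TRH as control.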
D1 ag: activates the human D1 dopamine receptor; P21728; HEK293 T-REx D1 cells, calcium flux, agonist mode; activation, % at 2 µM; 360,000 tested, 1% active; AID 504660; further: 0% is about no effect
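Tetracycline-induced HEK293 TREx D1 cells, force-coupled to calcium signalling, were dye-loaded with a no-wash calcium kit. Compound was pin-added after a 10 s baseline. Fluorescence was read kinetically at 1 cycle/s for 180 s, with calcium rises flagged as agonism.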
D1 potentiator: potentiators of human D1 dopamine receptor; HEK293 TREx D1 cells, calcium flux, dopamine EC20 potentiation; AID 504651; 360,000 tested, 0.036% active; potentiation, % at 10 µM; P21728; in the data active means potentiation above about 30%; further: 0% is about no effect
D1 antag: blocks dopamine activation of the human D1 receptor; P21728; HEK293 TREx D1 cells, calcium flux, dopamine EC80; stronger effect = lower value; activity change, negative = inhibition, % at 10 µM; 360,000 tested, 3.2% active; in the data active means activity change below about -30%; further: on the % scale 0 is the no-effect control and ±100 the full control effect
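Cells carrying a force-coupled, tetracycline-inducible human D1 receptor report calcium flux. Each well gets a 10 s baseline, compound with 180 s monitoring, then an EC80 dopamine stimulus with a second 180 s kinetic read.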
Active calls of the source: *; ? = inconclusive; . = no result given; ! = repeats disagree. Unless noted, no stated cut-off is given here; in the data, active means activation above about 30%; inactive means the rest.

SMILES	GRP78 ERSR act	TRHR PAM	TRHR ag	D1 ag	D1 potentiator	D1 antag
S=C(Nc1ccc(Cl)cc1)NC1CC2CCC(C1)N2Cc1ccccc1 (stereo not given)	8.0%	2.7	6.7	52.0*	8.4	-42.7*
COc1ccc(NS(=O)(=O)c2ccc(NC(=O)c3ccccn3)cc2)cc1	-1.2%	3.5	0.1	11.0	-9.0	-39.5*
Cc1n[nH]c(C)c1CN(C)C(=O)C1CCC(=O)N(CCc2cccc(F)c2)C1 (stereo not given)	-2.1%	3.0	0.7	3.6	1.1	-32.9*
COc1cc(C(=O)NCCCN2CCCC2=O)cc(Br)c1OCc1ccccc1	-1.5%	3.3	0.1	14.6	.	1.6
O=C(Nc1ccc(Oc2cccnc2)cc1)c1cccc([N+](=O)[O-])c1	4.7%	0.1	-0.5	5.3	-4.8	-20.6
CC(C)(CO)NCc1c(OCc2ccc(Cl)cc2)ccc2ccccc12	-2.4%	-7.1	2.2	35.2*	-17.6	2.3
Cc1ncnc2nc[nH]c12	-7.1%	.	.	.	.	.
S=C(NCc1ccccc1)N1CCN(c2ccccc2)CC1	-2.9%	-3.8	-0.2	6.6	-8.4	-30.8*
COc1ccc(NS(=O)(=O)c2ccc(C(=O)NCC3(N4CCOCC4)CCCCC3)cc2)cc1	-2.8%	.	.	.	.	.
Cc1ccc2oc(C(=O)NCc3ccc(S(N)(=O)=O)cc3)cc(=O)c2c1	-2.9%	-10.4	-1.1	0.4	6.7	0.1
CC(C)(C)NC(=O)C(c1ccncc1)N(Cc1cccs1)C(=O)Cn1nnc(-c2ccc(F)cc2)n1 (stereo not given)	-0.8%	-2.6	0.7	-0.2	-2.0	-32.9*
COc1ccc(N2CCN(C(=O)c3cc4c(=O)n(Cc5cccs5)ccc4nc3C)CC2)cc1	-2.0%	6.8	-0.4	-1.7	-3.2	6.4
CC(=O)c1cccc(NC(=O)CSc2nnnn2C2CCCC2)c1	0.0%	5.8	0.0	7.3	-4.5	-7.6
CNCc1c(OCc2ccccc2F)ccc2ccccc12	-8.2%	-1.1	-0.7	38.6*	-2.9	-81.0*
CSc1ccc(/C=C2\C=Cc3cc([N+](=O)[O-])ccc32)cc1	-2.4%	.	.	.	.	.
COc1ccc(C)cc1NC(=O)C(NS(=O)(=O)c1cccs1)c1ccccc1 (stereo not given)	-0.4%	-2.1	-1.6	-1.9	-1.5	-35.5*
Cc1ccc(CSc2nnc(SCC(=O)N/N=C/C=C/c3ccccc3[N+](=O)[O-])s2)cc1	-4.6%	6.9	0.8	3.1	2.8	-9.7
Cc1ccc(CNC(=O)C2CCC(=O)N2Cc2ccc(C)cc2)cc1 (stereo not given)	0.3%	0.7	0.3	0.9	-4.1	-40.2*
COc1ccccc1C(=O)NC1CC2CCC(C1)N2Cc1ccccc1 (stereo not given)	-2.4%	9.2	0.0	-0.5	-11.7	-49.9*
C[C@@H](C(=O)O)c1ccc(C2CCCCC2)c2ccccc12	-4.2%	.	.	.	.	.
CN(CC(=O)Nc1ccc(Cl)c(C(F)(F)F)c1)C(=O)c1ccc2c(c1)NC(=O)CS2	-4.5%	0.7	-0.2	-0.1	-7.5	.
COc1ccc(N2CCN(C(=O)CCc3c(C)nc4cc(-c5ccc(Cl)cc5)nn4c3C)CC2)cc1	-8.7%	-0.4	-0.4	1.0	-7.3	-39.1*
COc1cc(C(=O)NCc2ccccc2)ccc1OC(F)F	-4.0%	3.8	-1.0	2.7	5.8	-16.7
CC(C)CC(=O)c1c(O)c(C=O)c(O)c2c1O[C@@]1(C)[C@@H](C2)C[C@H]2C[C@@H]1C2(C)C	-4.8%	.	.	.	.	.
COc1cc(NC(=O)c2c(F)c(F)c(OC)c(F)c2F)ccc1NC(=O)c1cccs1	-2.0%	-8.6	0.2	2.8	-11.7	-45.9*
SMILES	GRP78 ERSR act	TRHR PAM	TRHR ag	D1 ag	D1 potentiator	D1 antag
O=C(c1ccccc1)c1ccc(Sc2ccc([N+](=O)[O-])cc2)cc1	-3.7%	-1.3	-1.4	15.7	-2.2	-31.0*
C=CC[C@H]1C=C[C@@H](C(C(=O)OC)C(=O)OC)CN1C(C)=O	-2.6%	.	.	.	.	.
CC(=O)c1cccc(NC(=O)Nc2ccc3c(c2)CCC3)c1	-4.5%	-3.3	0.5	11.9	-3.4	-28.3
CCOc1ccccc1NC(=O)CSc1nnc(CNC(=O)COc2ccc(Cl)cc2)o1	-1.1%	-10.0	-0.4	5.5	-8.7	-38.0*
c1ccc(Sc2ncnc3c2oc2ccccc23)cc1	1.3%	5.0	-0.4	0.6	-4.7	-35.1*
O=C(CNc1ccccc1Cl)Nc1cc(S(=O)(=O)N2CCOCC2)ccc1Cl	-3.9%	-4.4	0.6	2.3	1.1	-33.3*
Cc1cccc(NS(=O)(=O)c2ccc3c(c2)CCN3C(=O)CCC(=O)O)c1	-4.6%	13.6	0.2	0.4	5.8	26.5
N#CC(C(=O)NC1CCCCC1)c1nc2ccccc2nc1N1CCN(c2ccccc2F)CC1 (stereo not given)	-4.4%	-5.5	0.9	10.4	-2.6	-34.7*
CCC1CN(CC(=O)NCc2cccc(Br)c2)c2ccccc2S1 (stereo not given)	-4.2%	-7.1	0.5	1.1	-3.7	-35.3*
COc1ccc2c(Cl)c(-c3nnc(SCC(=O)c4ccccc4)n3C)sc2c1	-4.1%	-4.7	0.1	3.5	-4.8	-42.9*
COc1ccc(-c2cc3nc(C)cc(N)n3n2)cc1	-12.3%	30.0*	-0.2	0.9	-2.7	-4.6
COC(=O)[C@@H]1CCCN1S(=O)(=O)Cc1ccccc1	-3.0%	.	.	.	.	.
COc1ccc(Oc2ccc(C(F)(F)F)cc2NC(=O)c2ccc(C)cc2)cc1	-3.3%	8.3	-1.9	31.5*	5.1	-8.5
COc1ccc(N(CC(=O)NCc2ccco2)S(C)(=O)=O)cc1Cl	-4.8%	-0.5	0.2	1.8	-2.2	-67.6*
CN1CCN(Cc2c(O)ccc3cc(-c4ccccn4)c(=O)oc23)CC1	5.0%	-1.0	1.1	43.8*	3.0	-31.5*
COc1cc([N+](=O)[O-])c(N2CCOCC2)c([N+](=O)[O-])c1OC	0.2%	5.8	-1.1	9.3	-8.6	-33.5*
CCn1ccc(C(=O)NC2=C(C#N)CCC2)n1	-5.3%	2.6	-0.3	-0.1	-11.6	-18.7
CC(C)c1ccc(/C=C/C(=O)NCCCc2ccccc2)cc1	0.2%	-0.8	0.8	12.2	-5.9	-1.5
